In the supplement of paper PMC8728848:
The full list was thinned out, with the strongest signals kept by preference.

Columns and labels:
Assay in all cases: glycan array binding signal (z-score within array); higher = stronger binding
Conditions in all cases: glycan notation: IUPAC condensed, linker removed
[1] = target: GalNAc(b1-3)Gal
In short: (§1)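 Glycan array data were curated from 3228 arrays in the Consortium for Functional Glycomics database and kept only where the protein sequence was available. Glycan names were converted to IUPAC-condensed notation, and columns mapping to the same glycan were averaged. The binding signal is a within-array Z-score, averaged across arrays of the same protein sequence at different concentrations or buffers and across linkers. Negative Z-scores can be read as non-binding.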

[2] = target: Glc(a1-4)Glc
In short: as §1

[3] = target: GlcNAc(a1-4)Gal(b1-4)GalNAc
In short: as §1

[4] = target: GlcNAc(a1-4)Gal(b1-4)GlcNAc(b1-3)Gal(b1-4)[Fuc(a1-3)]GlcNAc(b1-3)Gal(b1-4)[Fuc(a1-3)]GlcNAc
In short: as §1

[5] = target: GlcNAc(b1-2)Man(a1-3)[GlcNAc(b1-2)Man(a1-6)]Man(b1-4)GlcNAc(b1-4)GlcNAc
In short: as §1

[6] = target: GlcNAc(b1-3)Gal(b1-4)GlcNAc(b1-3)Gal(b1-4)GlcNAc(b1-2)Man(a1-3)[GlcNAc(b1-3)Gal(b1-4)GlcNAc(b1-3)Gal(b1-4)GlcNAc(b1-2)Man(a1-6)]Man(b1-4)GlcNAc(b1-4)[Fuc(a1-6)]GlcNAc
In short: as §1

[7] = target: GlcNAc(b1-3)Gal(b1-4)GlcNAc(b1-6)[GlcNAc(b1-3)Gal(b1-3)]GalNAc
In short: as §1

[8] = target: GlcNAc(b1-3)GalNAc
In short: as §1

[9] = target: Man(a1-2)Man(a1-2)Man(a1-3)Man
In short: as §1

[10] = target: Man(a1-2)Man(a1-6)[Man(a1-3)]Man(a1-6)[Man(a1-2)Man(a1-2)Man(a1-3)]Man
In short: as §1

[11] = target: Man(a1-3)[Man(a1-6)]Man(b1-4)GlcNAc(b1-4)[Fuc(a1-6)]GlcNAc
In short: as §1

[12] = target: Man(a1-6)Man
In short: as §1

[13] = target: Neu5Ac(a2-3)Gal(b1-3)GlcNAc6S
In short: as §1

[14] = target: Neu5Ac(a2-3)Gal(b1-3)[Neu5Ac(a2-6)]GalNAc
In short: as §1

[15] = target: Neu5Ac(a2-3)Gal(b1-4)Glc
In short: as §1

[16] = target: Neu5Ac(a2-3)Gal(b1-4)GlcNAc(b1-2)Man
In short: as §1

[17] = target: Neu5Ac(a2-3)Gal(b1-4)GlcNAc(b1-2)[Neu5Ac(a2-3)Gal(b1-4)GlcNAc(b1-4)]Man(a1-3)[GlcNAc(b1-4)][Neu5Ac(a2-3)Gal(b1-4)GlcNAc(b1-2)[Neu5Ac(a2-3)Gal(b1-4)GlcNAc(b1-6)]Man(a1-6)]Man(b1-4)GlcNAc(b1-4)GlcNAc
In short: as §1

[18] = target: Neu5Ac(a2-3)Gal(b1-4)GlcNAc(b1-3)Gal(b1-4)GlcNAc
In short: as §1

[19] = target: Neu5Ac(a2-3)Gal(b1-4)GlcNAc(b1-3)Gal(b1-4)GlcNAc(b1-6)[Gal(b1-3)]GalNAc
In short: as §1

[20] = target: Neu5Ac(a2-3)Gal(b1-4)GlcNAc(b1-6)[Gal(b1-3)]GalNAc
In short: as §1

[21] = target: Neu5Ac(a2-3)Gal(b1-4)[Fuc(a1-3)]GlcNAc(b1-3)Gal(b1-4)[Fuc(a1-3)]GlcNAc(b1-3)Gal(b1-4)[Fuc(a1-3)]GlcNAc
In short: as §1

[22] = target: Neu5Ac(a2-6)Gal(b1-4)Glc
In short: as §1

[23] = target: Neu5Ac9Ac(a2-3)Gal(b1-3)GlcNAc
In short: as §1

[24] = target: Neu5Gc(a2-3)Gal(b1-4)GlcNAc(b1-3)Gal(b1-4)GlcNAc(b1-2)Man(a1-3)[Neu5Gc(a2-3)Gal(b1-4)GlcNAc(b1-3)Gal(b1-4)GlcNAc(b1-2)Man(a1-6)]Man(b1-4)GlcNAc(b1-4)GlcNAc
In short: as §1

B1: Cohesin-hMARCO (Homo sapiens) (protein)
chain: LDDLDAVRIKVDTVNAKPGDTVRIPVRFSGIPSKGIANCDFVYSYDPNVLEIIEIEPGDIIVDPNPDKSFDTAVYPDRKIIVFLFAEDSGTGAYAITKDGVFATIVAKVKEGAPNGLSVIKFVEVGGFANNDLVEQKTQFFDGGANVGDTTEPATPTTPVTTPTTTDDLDAASVRIVGSSNRGRAEVYYSGTWGTICDDEWQNSDAIVFCRMLGYSKGRALYKVGAGTGQIWLDNVQCRGTESTLWSCTKNSWGHHDCSHEEDAGVECSVHHHHHH
[1]
  glycan array binding signal (z-score): 3.14
[2]
  glycan array binding signal (z-score): -0.037
[3]
  glycan array binding signal (z-score): -0.39
[4]
  glycan array binding signal (z-score): -0.104
[5]
  glycan array binding signal (z-score): -0.381
[6]
  glycan array binding signal (z-score): -0.453
[7]
  glycan array binding signal (z-score): -0.586
[8]
  glycan array binding signal (z-score): -0.3
[9]
  glycan array binding signal (z-score): 3.08
[10]
  glycan array binding signal (z-score): -0.013
[11]
  glycan array binding signal (z-score): -0.571
[12]
  glycan array binding signal (z-score): 3.28
[13]
  glycan array binding signal (z-score): 0.039
[14]
  glycan array binding signal (z-score): -0.255
[15]
  glycan array binding signal (z-score): -0.436
[16]
  glycan array binding signal (z-score): 0.296
[17]
  glycan array binding signal (z-score): -0.288
[18]
  glycan array binding signal (z-score): -0.514
[19]
  glycan array binding signal (z-score): -0.369
[20]
  glycan array binding signal (z-score): -0.481
[21]
  glycan array binding signal (z-score): -0.404
[22]
  glycan array binding signal (z-score): -0.411
[23]
  glycan array binding signal (z-score): 4.33
[24]
  glycan array binding signal (z-score): 0.016
